One assay has as its target Albumin (Bos taurus) (UniProt P02769). Nature of the assay: bovine serum albumin binders on microarray, profiling panel, artefact control for SMM control protein annotation, biochemical, small-molecule microarray, Alexa647 label, 635/667 nm fluorescence (AID 1118).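 Also: score merges 667 nm emission intensity and signal-to-noise per printed compound spot.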 To be noted: BSA-A647 binding, fluorescence 635 nm, higher = more signal.
The nature of assay [1]: small-molecule microarray binders of probe aXIP, primary screen, biochemical, NeuroSMM set, 635/667 nm fluorescence (AID 1119).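 Also: probe is the protein aXip251-270 applied at 1 µg/mL to compound-printed slides; binding of probe to printed compounds measured as 667 nm fluorescence plus signal to noise.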 To be noted: higher = more signal, called active from +8 up or from −8 down.
Assay [2] can be described thus: small-molecule binders of probe aNOTCH3, primary screen, biochemical, small-molecule microarray, 635/667 nm fluorescence (AID 1120).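 Also: probe is a biotin-tagged antibody raised against NOTCH3 rather than NOTCH3 protein; score merges spot fluorescence near 667 nm with spot signal to noise.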 To be noted: higher = more signal.
Assay [3] can be described thus: small-molecule binders of probe aNOTCH2, primary screen, biochemical, small-molecule microarray, 635/667 nm fluorescence (AID 1121).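 Also: score merges feature fluorescence read at 667 nm with its signal to noise.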 To be noted: higher = more signal.
The target of assay [4] is Carbonic anhydrase 2 (Homo sapiens) (UniProt P00918). Description: CAII small-molecule binders, profiling panel, biochemical, small-molecule microarray, Alexa647-labelled CAII (AID 1122). Conditions: CAII-A647 binding fluorescence, higher = more signal.
Assay [5] can be described thus: COS7 lysate on small-molecule microarray, probe aHis, 635 nm (AID 1123).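 Also: z-score combines 667nm fluorescence intensity with signal-to-noise per printed compound spot.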 Conditions: COS7 cell lysate, fluorescence, higher = more signal.
Assay [6] can be described thus: compound binding in COS7 lysate, probe aLAP1, primary screen, cell lysate, small-molecule microarray (AID 1124).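 Also: lysate comes from COS7 cells expressing LAP1 and is applied at 0.3 µg/mL; score merges spot fluorescence near 667 nm with signal-to-noise over triplicate slides.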 To be noted: probe aLAP1, fluorescence, higher = more signal.
A further assay deals with Sam68 (KHDRBS1). Nature of the assay: Sam68 small-molecule binders, primary screen, biochemical, small-molecule microarray, 635 nm fluorescence (AID 1125).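 Also: score merges 667 nm channel intensity with signal to noise over triplicate slides.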 Conditions: small-molecule microarray binding, higher = more signal.
In assay [7] the test system is Chordin-like protein 2 (CHRDL2). Nature of the assay: CHRDL2 small-molecule binders, primary screen, biochemical, small-molecule microarray, 635 nm fluorescence (AID 1126).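 Also: printed compound slides probed with Chrdl2 protein at 4 µg/mL for 1 h at 4 C; score merges 667 nm emission intensity with signal to noise over three replicate slides.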 Conditions: small-molecule microarray binding, fluorescence 635 nm; higher = more signal.
Assay [8] has as its target Concanavalin-A (Canavalia ensiformis) (UniProt P02866). Nature of the assay: ConA small-molecule binders, primary screen, artefact control for SMM control protein annotation, biochemical, small-molecule microarray, Alexa647 label, 635 nm (AID 1127).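 Also: z combines 667 nm emission intensity with signal-to-noise across three replicate slides.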 To be noted: ConA-A647 binding fluorescence, higher = more signal.
A short description of assay [9]: anti-His antibody binders, primary screen, artefact control for SMM control protein annotation, biochemical, small-molecule microarray, 635 nm fluorescence (AID 1128).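 Also: score merges feature fluorescence with signal-to-noise for each printed compound spot.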 Conditions: anti-His Alexa647 antibody binding, higher = more signal.
Assay [10] relates to Human papillomavirus type 1a E7 protein (residues 1-88). Description: HPV1a E7 small-molecule binders, primary screen, biochemical, small-molecule microarray, residues 1-88, 635 nm (AID 1129). Conditions: small-molecule microarray binding, fluorescence 635 nm; higher = more signal.
The target in assay [11] is Focal adhesion kinase 1 (Homo sapiens) (UniProt Q05397). Nature of the assay: small-molecule microarray binders of FAK, primary screen, biochemical, 635/667 nm fluorescence, BSA, DTT (AID 1130).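 Also: composite of spot emission at 667 nm and signal to noise over triplicate slides.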 To be noted: PTK2 binding, 635 nm fluorescence, higher = more signal.
The subject of assay [12] is Fibrinogen (Alexa647-labelled). Nature of the assay: fibrinogen binders on compound microarrays, profiling panel, artefact control for SMM control-protein annotation, biochemical, small-molecule microarray, 635/667 nm fluorescence (AID 1131).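 Also: z-score merges 667 nm fluorescence with per-spot signal-to-noise over triplicate slides.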 Conditions: fibrinogen-A647 binding fluorescence, higher = more signal.
Assay [13] addresses Follistatin (Homo sapiens) (UniProt P19883). Nature of the assay: follistatin binders on small-molecule microarrays, primary screen, biochemical, small-molecule microarray, 635/667 nm fluorescence (AID 1132). To be noted: FST binding, 635 nm fluorescence, higher = more signal.
Assay [14] concerns the target Fibroblast growth factor 2 (Homo sapiens) (UniProt P09038). Nature of the assay: FGF2 binders on small-molecule microarrays, primary screen, biochemical, small-molecule microarray, 635/667 nm fluorescence (AID 1133). Conditions: small-molecule microarray binding, FGF2, fluorescence 635/667; higher = more signal.
Assay [15] is described as follows: mitochondrial membrane potential change in A549 cells, profiling panel, cell-based, JC-1 fluorescence, basal, 24 h, 100 nL (AID 1138).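 Also: A549 lung adenocarcinoma cells under basal conditions with no added stimulus; test concentration not given here.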 To be noted: higher = more signal.
For another assay, the system named is Lefty1. Description: Lefty1 binders on small-molecule microarrays, primary screen, biochemical, small-molecule microarray, 635/667 nm fluorescence (AID 1139). Conditions: small-molecule microarray binding, fluorescence 635/667; higher = more signal.
Assay [16] deals with wheat germ agglutinin (Triticum aestivum), Alexa647-labelled. Description: wheat germ agglutinin binders on compound microarrays, profiling panel, artefact control for SMM control-protein annotation, biochemical, small-molecule microarray, 635/667 nm fluorescence (AID 1140).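 Also: score merges 667 nm feature emission with signal to noise over triplicate slides.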 To be noted: WGA-A647 binding, 635 nm fluorescence, higher = more signal.
Assay [17] deals with Luciferin 4-monooxygenase (Photinus pyralis) (UniProt P08659). Description: firefly luciferase enzyme inhibitors, primary screen, biochemical, luminescence, purified enzyme, 2006 set (AID 1141).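 Also: cell-free assay with purified firefly luciferase at 100 ng per well in PBS; test concentration not given here.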 Conditions: SteadyGlo luminescence, 30 min, higher = more signal, called active from +8 up or from −8 down.

Molecules are shown by their SMILES. Activity calls are given as the source filed them.

These results are taken from PubChem BioAssay.

Albumin (Bos taurus), sequence (P02769 whole entry, looked up): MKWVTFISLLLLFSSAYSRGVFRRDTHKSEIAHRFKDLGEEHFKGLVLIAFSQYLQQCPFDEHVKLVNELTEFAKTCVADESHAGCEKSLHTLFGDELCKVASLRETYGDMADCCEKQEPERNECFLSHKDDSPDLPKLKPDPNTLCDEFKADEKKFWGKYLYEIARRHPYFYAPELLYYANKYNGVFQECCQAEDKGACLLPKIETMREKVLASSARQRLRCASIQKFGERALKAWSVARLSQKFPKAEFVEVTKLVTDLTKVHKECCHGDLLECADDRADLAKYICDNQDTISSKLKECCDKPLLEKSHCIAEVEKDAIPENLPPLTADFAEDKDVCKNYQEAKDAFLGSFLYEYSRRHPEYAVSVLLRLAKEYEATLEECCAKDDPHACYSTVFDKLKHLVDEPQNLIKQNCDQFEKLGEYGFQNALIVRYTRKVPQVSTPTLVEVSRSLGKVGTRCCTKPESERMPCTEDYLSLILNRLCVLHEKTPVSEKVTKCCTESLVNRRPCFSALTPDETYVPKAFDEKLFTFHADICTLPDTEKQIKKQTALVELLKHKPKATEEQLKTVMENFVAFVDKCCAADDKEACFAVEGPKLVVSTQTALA
Luciferin 4-monooxygenase (Photinus pyralis), sequence (P08659 whole entry, looked up): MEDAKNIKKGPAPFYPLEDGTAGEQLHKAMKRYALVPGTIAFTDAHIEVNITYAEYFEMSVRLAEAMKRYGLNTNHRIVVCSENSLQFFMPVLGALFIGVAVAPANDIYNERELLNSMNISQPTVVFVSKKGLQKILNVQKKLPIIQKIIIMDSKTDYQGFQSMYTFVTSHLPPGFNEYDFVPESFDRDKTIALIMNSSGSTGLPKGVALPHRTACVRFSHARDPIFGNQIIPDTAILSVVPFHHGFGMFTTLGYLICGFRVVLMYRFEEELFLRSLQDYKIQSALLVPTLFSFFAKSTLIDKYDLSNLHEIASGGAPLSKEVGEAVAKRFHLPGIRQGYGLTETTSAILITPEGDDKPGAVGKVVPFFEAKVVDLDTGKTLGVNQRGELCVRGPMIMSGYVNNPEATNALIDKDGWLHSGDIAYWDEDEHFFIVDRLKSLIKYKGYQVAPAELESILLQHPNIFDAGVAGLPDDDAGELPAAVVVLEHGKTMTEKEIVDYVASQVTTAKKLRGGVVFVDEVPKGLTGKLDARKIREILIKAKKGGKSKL
Fibroblast growth factor 2 (Homo sapiens), sequence (P09038 whole entry, looked up): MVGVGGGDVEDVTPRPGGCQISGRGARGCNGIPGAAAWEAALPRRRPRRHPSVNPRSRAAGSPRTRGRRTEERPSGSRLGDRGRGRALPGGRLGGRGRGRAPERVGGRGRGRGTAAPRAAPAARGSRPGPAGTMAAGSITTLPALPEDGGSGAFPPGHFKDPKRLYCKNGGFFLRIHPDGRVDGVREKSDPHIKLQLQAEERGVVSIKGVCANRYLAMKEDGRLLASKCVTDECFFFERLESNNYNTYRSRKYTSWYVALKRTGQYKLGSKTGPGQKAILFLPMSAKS
Focal adhesion kinase 1 (Homo sapiens), sequence (Q05397 whole entry, looked up): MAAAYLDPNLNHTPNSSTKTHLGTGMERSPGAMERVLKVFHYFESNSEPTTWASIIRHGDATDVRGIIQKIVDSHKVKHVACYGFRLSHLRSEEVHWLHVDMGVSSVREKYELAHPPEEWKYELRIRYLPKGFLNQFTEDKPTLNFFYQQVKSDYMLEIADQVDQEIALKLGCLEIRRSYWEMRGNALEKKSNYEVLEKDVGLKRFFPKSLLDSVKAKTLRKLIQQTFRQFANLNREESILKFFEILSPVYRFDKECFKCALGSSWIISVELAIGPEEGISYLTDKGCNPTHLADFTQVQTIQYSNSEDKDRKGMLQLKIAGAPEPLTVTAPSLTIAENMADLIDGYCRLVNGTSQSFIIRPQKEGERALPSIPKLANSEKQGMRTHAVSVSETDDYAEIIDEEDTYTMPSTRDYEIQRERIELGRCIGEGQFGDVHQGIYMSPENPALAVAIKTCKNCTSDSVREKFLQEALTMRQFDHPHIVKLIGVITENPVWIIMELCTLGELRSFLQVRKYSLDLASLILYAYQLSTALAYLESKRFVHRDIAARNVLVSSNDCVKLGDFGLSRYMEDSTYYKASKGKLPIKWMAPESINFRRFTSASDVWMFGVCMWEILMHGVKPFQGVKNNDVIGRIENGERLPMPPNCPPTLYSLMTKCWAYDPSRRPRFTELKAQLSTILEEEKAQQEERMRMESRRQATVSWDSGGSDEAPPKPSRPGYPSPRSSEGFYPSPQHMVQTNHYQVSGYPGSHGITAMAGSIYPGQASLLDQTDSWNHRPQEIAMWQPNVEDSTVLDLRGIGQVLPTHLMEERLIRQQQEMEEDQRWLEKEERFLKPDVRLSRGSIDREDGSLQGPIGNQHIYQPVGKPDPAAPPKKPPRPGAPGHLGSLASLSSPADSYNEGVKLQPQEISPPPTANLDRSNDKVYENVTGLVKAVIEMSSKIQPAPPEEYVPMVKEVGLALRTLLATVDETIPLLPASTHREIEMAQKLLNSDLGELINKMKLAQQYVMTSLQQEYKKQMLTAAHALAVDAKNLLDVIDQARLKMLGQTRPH
Follistatin (Homo sapiens), sequence (P19883 whole entry, looked up): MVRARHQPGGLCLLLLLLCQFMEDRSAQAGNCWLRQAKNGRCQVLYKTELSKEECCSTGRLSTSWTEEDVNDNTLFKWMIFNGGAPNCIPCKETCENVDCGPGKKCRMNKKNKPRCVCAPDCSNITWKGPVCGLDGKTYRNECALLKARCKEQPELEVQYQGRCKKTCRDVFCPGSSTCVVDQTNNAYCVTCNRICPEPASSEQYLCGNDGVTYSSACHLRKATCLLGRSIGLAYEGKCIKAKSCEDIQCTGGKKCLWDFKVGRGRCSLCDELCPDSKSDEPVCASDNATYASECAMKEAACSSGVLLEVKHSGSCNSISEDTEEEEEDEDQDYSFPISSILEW
Concanavalin-A (Canavalia ensiformis), sequence (P02866 whole entry, looked up): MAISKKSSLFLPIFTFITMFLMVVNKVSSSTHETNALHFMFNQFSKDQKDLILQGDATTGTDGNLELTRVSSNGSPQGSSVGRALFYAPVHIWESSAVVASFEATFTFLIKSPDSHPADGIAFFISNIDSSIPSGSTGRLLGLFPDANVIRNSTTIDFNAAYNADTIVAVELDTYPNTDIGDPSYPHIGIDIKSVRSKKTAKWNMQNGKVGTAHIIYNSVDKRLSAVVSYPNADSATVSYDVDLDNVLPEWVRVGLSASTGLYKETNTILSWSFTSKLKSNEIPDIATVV

`CC1=C2[C@@H](CCc3ccccc3)OB(O)C[C@@H]2[C@@H]2C(=O)N(Cc3ccccc3)C(=O)[C@@H]2C1`: the composite z-score was 0.415 with Albumin (Bos taurus); -0.145 in assay [2]; -0.0735 in assay [3]; 0.585 in assay [4]; 0.328 in [5]; -0.294 in [6]. Besides, the composite z-score was 0.227 in the assay on Sam68 (KHDRBS1); 0.226 in assay [7]; 0.948 in [8]; 0.0349 in assay [9]; 0.55 in assay [10]; -0.0683 in assay [11]. Moreover, the composite z-score in assay [12] worked out at 0.987; in assay [13], 0.946; in assay [14], 0.33; in the assay on Lefty1, 0.388; in [16], 0.505. Further, in assay [1], the composite Z-score is 0.831 (inactive). Besides, the z-score in assay [15] is 0.758; in assay [17], -0.653 (inactive).
Regarding `O=C1OCCC=C[C@H]2OC34C=CCN(c5ccc6ccccc6c5)C(=O)[C@H]3N(CCCO)C(=O)[C@@H]4C12` (stereo not given in full), the composite z-score with Albumin (Bos taurus) was -1.39; in assay [2] it was -0.278; in [3], -0.205; in assay [4], -0.303; in assay [5], -0.626; in assay [6], -0.678. For the same compound, the composite z-score in the assay with Sam68 (KHDRBS1) was -1.82; in assay [7], -2.29; in [8], -0.533; in assay [9] it was -0.581; in [10], -2.27; in [11] it was -0.459. Also, the composite z-score was -0.51 in assay [12]; -1.25 in assay [13]; -2.33 in assay [14]; -1.81 in the assay on Lefty1; -1.29 in [16]. Besides, the composite Z-score in [1] is 0.168 (inactive). The figures for the z-score in assay [15] and in [17] were -0.446 and -0.244 (inactive), respectively.
Take `C=CCN1C(=O)[C@]2(CCS(=O)(=O)c3ccccc3)N=C(c3ccc(OCCCO)cc3)O[C@@H]2c2ccccc21`: the composite z-score with Albumin (Bos taurus) is 0.8; in assay [2] it was 0.177; in assay [3] it was -0.112; in assay [4], 0.594; in assay [5], 3.23; in assay [6] it was 1.31. Moreover, the composite z-score in the assay on Sam68 (KHDRBS1) was found to be 1.31; in [7], 1; in [8], 1.17; in assay [9], 2.73; in [10] it was 1.23; in [11], 1.29. Moreover, the composite z-score in assay [12] came out at 0.891; in [13], 1.31; in assay [14] it was 1.47; with Lefty1, 0.825; in [16] it was 1.19. For the same compound, the composite Z-score in assay [1] was -0.0072 (inactive). The z-score in [15] was 1.3; in assay [17], -2.23 (inactive).
Consider `CN(C)C(=O)[C@@]1(Cc2ccccc2CN=[N+]=[N-])N=C(c2ccc(OCCCO)cc2)O[C@H]1c1ccccc1N=[N+]=[N-]`, for which the composite z-score with Albumin (Bos taurus) is 0.973; in [2], 0.612; in assay [3], -0.115; in [4], 0.731; in assay [5], 2.95; in assay [6], 0.772. In addition, the composite z-score with Sam68 (KHDRBS1) was 1.21; in assay [7], -0.612; in [8] it was 1.1; in [9], 2.09; in [10], 1.27; in [11] it was 0.801. Further, the composite z-score in assay [12] is 0.983; in assay [13] it was 0.711; in assay [14], -0.0088; in the assay on Lefty1, 0.627; in assay [16], 1.22. Besides, the composite Z-score in assay [1] was 0.91 (inactive). For the same compound, the values for the z-score in [15] and in [17] were -1.02 and -6.81 (inactive), respectively.
In the case of `O=c1cccc(-c2ccc([N+](=O)[O-])cc2)o1`, the composite z-score with Albumin (Bos taurus) is -0.293; in [2], 0.0692; in assay [3] it was -0.154; in [4], 0.365; in assay [5], 0.403; in [6] it was 0.633. Besides, the composite z-score in the assay on Sam68 (KHDRBS1) is 0.795; in assay [7], 0.075; in [8], -0.549; in [9] it was 0.504; in assay [10], 0.963; in assay [11], 0.21. In addition, the composite z-score is -0.301 in assay [12]; 1.28 in assay [13]; 1.05 in assay [14]; 1.4 in the assay with Lefty1; 0.301 in assay [16]. The composite Z-score in assay [1] is 0.46 (inactive). For the same compound, the values for the z-score in assay [15] and in assay [17] were -0.233 and 1.68 (inactive), respectively.
For `CS(=O)(=O)CCOC(=O)C1=CC(c2ccc(CO)cc2)=CC(C2CC2)N(Cc2sc3ccccc3c2Cl)C=C1C(=O)OCCS(C)(=O)=O` (stereo not given), the composite z-score in the assay with Albumin (Bos taurus) was 0.52; in [2], 0.029; in assay [3], -0.0839; in assay [4] it was 0.815; in [5], 0.737; in assay [6], 0.55. Also, the composite z-score turned out to be 1.03 in the assay with Sam68 (KHDRBS1); 0.802 in assay [7]; 1.11 in [8]; 1.27 in assay [9]; 0.795 in [10]; 0.716 in assay [11]. Moreover, the composite z-score in [12] is 0.88; in [13], 1.28; in assay [14], 0.881; in the assay on Lefty1 it was 0.851; in assay [16], 0.861. In assay [1], the composite Z-score is 0.42 (inactive). Also, the figures for the z-score in assay [15] and in assay [17] were 2.04 and -1.86 (inactive), respectively.
On to `COc1cc2c(cc1O)C(c1cccs1)N(Cc1cc3c(cc1Br)OCO3)CC2` (stereo not given), for which the composite z-score is 0.794 in the assay with Albumin (Bos taurus); 0.0438 in [2]; -0.0397 in assay [3]; 0.723 in assay [4]; 2.92 in [5]; 1.03 in assay [6]. Besides, the composite z-score in the assay on Sam68 (KHDRBS1) was determined as 1.04; in assay [7], 0.417; in [8] it was 1.12; in [9], 1.83; in assay [10], 1.28; in [11], 0.822. Also, the composite z-score was 0.976 in assay [12]; 1.08 in [13]; 0.75 in [14]; 0.556 in the assay on Lefty1; 0.544 in assay [16]. The composite Z-score in [1] is 0.715 (inactive). For the same compound, the z-score in [15] was -1.56; in assay [17], -0.657 (inactive).
Turning to `CCOC(=O)C[C@H]1[C@H](OC(=O)c2ccccc2-c2ccccc2)[C@@H](NC(=O)c2ccc3ccccc3n2)c2cc(OCCCO)ccc2N1C(=O)Cc1ccc(OC)cc1`, the composite z-score with Albumin (Bos taurus) is 0.505; in [2], 0.033; in [3], -0.106; in assay [4], 0.105; in assay [5], 0.428; in [6], 0.134. In addition, the composite z-score is 0.368 in the assay with Sam68 (KHDRBS1); 0.456 in assay [7]; 0.0562 in assay [8]; -0.186 in [9]; 0.511 in assay [10]; 0.0434 in [11]. The composite z-score in [12] worked out at 0.47; in [13], 0.248; in assay [14], 0.268; in the assay with Lefty1, 0.577; in [16] it was 0.509. Besides, the composite Z-score in assay [1] is -0.891 (inactive). Also, the z-score in [15] is 0.397; in [17], 0.43 (inactive).
